# Bioassay records deposited in PubChem BioAssay by Broad Institute.
# This is a sample that favours compounds with a hit; in the whole collection about 0.57% have one here.
# TcdB inh: inhibitors of Clostridioides difficile toxin B glycohydrolase; AID 652162; inhibition, % at 9.99 µM; P18177; TcdB glycohydrolase enzymatic assay, plate reader; 350,000 tested, 0.24% active; in the data active = inhibition above about 10%
# Target sequence (P18177 whole entry, looked up): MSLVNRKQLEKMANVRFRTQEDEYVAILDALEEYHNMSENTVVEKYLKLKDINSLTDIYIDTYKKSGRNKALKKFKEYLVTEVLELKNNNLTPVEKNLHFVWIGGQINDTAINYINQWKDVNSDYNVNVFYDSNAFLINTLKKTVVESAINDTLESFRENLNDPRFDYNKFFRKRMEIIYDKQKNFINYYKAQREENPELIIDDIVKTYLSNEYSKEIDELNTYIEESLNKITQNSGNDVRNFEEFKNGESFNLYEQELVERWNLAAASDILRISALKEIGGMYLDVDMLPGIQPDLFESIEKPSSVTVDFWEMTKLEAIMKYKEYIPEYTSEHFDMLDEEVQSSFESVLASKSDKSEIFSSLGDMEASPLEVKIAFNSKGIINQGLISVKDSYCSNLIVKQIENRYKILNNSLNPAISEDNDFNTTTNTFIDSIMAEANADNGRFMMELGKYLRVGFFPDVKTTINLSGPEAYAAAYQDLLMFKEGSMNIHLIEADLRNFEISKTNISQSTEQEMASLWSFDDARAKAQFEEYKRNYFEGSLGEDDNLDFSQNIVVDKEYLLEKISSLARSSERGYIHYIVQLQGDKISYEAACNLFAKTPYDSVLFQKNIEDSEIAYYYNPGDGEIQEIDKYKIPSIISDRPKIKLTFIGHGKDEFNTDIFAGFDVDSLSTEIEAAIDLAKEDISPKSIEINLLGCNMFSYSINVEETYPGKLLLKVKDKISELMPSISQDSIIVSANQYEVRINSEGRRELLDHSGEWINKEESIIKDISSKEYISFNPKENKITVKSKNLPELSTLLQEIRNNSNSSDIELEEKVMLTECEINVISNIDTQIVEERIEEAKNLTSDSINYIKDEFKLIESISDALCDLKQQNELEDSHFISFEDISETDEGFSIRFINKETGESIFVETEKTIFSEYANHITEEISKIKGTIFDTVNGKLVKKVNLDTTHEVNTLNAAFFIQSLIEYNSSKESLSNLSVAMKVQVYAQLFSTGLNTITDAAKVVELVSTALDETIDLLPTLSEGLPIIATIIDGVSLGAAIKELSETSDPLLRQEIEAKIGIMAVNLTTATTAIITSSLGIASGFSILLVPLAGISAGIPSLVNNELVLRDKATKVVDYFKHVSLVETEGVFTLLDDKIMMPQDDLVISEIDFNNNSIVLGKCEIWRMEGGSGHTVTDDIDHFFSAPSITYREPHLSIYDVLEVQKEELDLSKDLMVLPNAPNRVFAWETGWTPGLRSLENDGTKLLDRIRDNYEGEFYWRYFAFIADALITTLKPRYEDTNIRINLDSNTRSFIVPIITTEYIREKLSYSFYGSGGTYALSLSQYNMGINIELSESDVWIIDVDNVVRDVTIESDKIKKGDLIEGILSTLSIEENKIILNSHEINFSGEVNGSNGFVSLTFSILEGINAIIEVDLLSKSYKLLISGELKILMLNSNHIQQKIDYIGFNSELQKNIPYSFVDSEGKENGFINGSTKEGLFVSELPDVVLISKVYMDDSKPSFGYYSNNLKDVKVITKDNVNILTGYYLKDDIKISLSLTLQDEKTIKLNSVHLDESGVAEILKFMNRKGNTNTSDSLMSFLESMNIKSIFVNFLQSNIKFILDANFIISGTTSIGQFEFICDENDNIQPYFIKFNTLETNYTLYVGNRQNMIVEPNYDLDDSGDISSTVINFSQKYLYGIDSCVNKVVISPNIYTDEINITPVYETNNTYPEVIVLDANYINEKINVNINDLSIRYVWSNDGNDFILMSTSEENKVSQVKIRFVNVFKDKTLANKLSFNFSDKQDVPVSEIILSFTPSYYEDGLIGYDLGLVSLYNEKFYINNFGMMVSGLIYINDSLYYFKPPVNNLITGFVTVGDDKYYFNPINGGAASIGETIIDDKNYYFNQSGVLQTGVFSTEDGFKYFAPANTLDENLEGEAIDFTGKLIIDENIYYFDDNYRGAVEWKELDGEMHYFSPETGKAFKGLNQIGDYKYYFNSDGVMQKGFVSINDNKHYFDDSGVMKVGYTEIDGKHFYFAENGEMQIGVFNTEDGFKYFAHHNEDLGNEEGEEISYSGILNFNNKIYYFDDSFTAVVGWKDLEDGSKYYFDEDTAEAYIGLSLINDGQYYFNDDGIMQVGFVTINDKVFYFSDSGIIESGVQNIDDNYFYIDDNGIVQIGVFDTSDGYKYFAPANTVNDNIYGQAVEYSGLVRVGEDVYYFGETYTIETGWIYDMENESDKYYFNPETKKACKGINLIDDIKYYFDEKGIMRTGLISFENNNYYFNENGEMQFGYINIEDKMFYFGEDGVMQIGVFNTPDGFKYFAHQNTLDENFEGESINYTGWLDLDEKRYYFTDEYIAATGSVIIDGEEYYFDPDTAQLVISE
# PrP UTR inh: suppresses PrP 5' UTR mRNA reporter expression | inhibition, % (no concentration beside the values) | AID 488862 | 340,000 tested, 0.35% active | cell-based PrP 5' UTR mRNA reporter, plate reader; in the data active = inhibition above about 52%; note: 0 = median of the neutral control wells
# Mtb BioA inh: BioA (M. tuberculosis) enzyme inhibition | purified M. tuberculosis BioA enzyme, plate reader | inhibition, % at 9.99 µM | 360,000 tested, 0.096% active | AID 602481; in the data active = inhibition above about 40%; inconclusive = no clear call, values can overlap the other calls
# Yp Topo-I inh: Y. pestis Topo-I inhibition via cleavage products; activity, % at 10 µM; Y. pestis Topo-I cleavage product accumulation, plate reader; 360,000 tested, 0.064% active; in the data active = activity above about 50%, passing the limit was not always enough; inconclusive = no clear call, values can overlap the other calls
# PrP UTR cherry: prion 5' UTR mRNA inhibition, cherry-pick retest. shares compounds with PrP UTR inh. cell-based prion protein 5' UTR reporter, plate reader. inhibition, % at 2.5 µM. 1,100 tested, 48% active; in the data active = inhibition above about 54%; inconclusive = no clear call, values can overlap the other calls
# * hit, by the source's call; u = inconclusive; x = no result shown.
SMILES,TcdB inh,PrP UTR inh,Mtb BioA inh,Yp Topo-I inh,PrP UTR cherry
C[C@@H]1CCCCO[C@H](CN(C)C(=O)Nc2ccccc2)[C@@H](C)CN([C@@H](C)CO)C(=O)c2cc(NC(=O)C3CCCCC3)ccc2O1,0.3,x,0.2,x,x
COc1ccc(-c2cc3nc(C)n(N)c(=O)c3s2)cc1,0.9,90.6*,-0.2,-2.8,92.5*
CCOC(=O)c1cnc2c(-c3ccccc3OC)c(C)nn2c1C,-0.6,76.5*,x,1.2,-25.0
CCOC(=O)C(C)Oc1cccc2c(=O)n(CC(=O)NCc3ccccc3)ccc12 (stereo unspecified),0.8,75.4*,0.2,-11.0,88.0*
Cc1nccn1CCCNCc1c(C(=O)N2CCCCCCC2)nc2ccc(Cl)cn12,x,84.0*,x,-2.1,-13.1
CC1CN(C(=O)[C@@H]2CCCN2S(=O)(=O)c2ccc(Cl)cc2)CC(C)O1 (stereo partly specified),-1.4,84.5*,x,4.4,-11.6
O=C(NC1CCC1)[C@H]1[C@H](CO)[C@H]2Cn3c(ccc(-c4ccccc4F)c3=O)[C@H]2N1Cc1ccccn1,-0.1,x,x,x,x
Cc1ccc(OCCC(=O)OCC(=O)c2c(N)n(CC(C)C)c(=O)n(C)c2=O)cc1,2.3,89.5*,0.4,6.1,1.5
COc1c(C)cc(C(=O)C2CCCN(C(=O)c3cccc(-n4cccn4)c3)C2)cc1C (stereo unspecified),x,-12.0,4.0,22.7,x
O=C(Nc1ccccc1)c1cn2ccccc2n1,1.9,30.9,-1.1,-0.8,x
CCCCN1C=C(C(=O)c2ccccc2)C(=O)CC1,1.3,4.1,-1.5,2.7,x
Cn1c(=N)n(CC(=O)c2ccccc2)c2ccccc21,1.3,x,1.2,4.4,x
COc1ccc(-c2cc3nc4n(c(=O)c3s2)CCC4)cc1,-1.6,34.7,-0.9,0.9,x
COc1ccc(NC(=S)N(CCC(C)C)C2CCN(C(C)C)CC2)cc1,1.1,-17.7,0.9,-10.3,x
Cc1ccc(S(=O)(=O)Oc2ccccc2/C=C2/SC(=O)NC2=O)cc1,10.3*,-28.5,x,5.6,x
O=C(NCN1CCN(c2ccccc2F)CC1)c1ccccc1,x,-4.4,-1.8,-4.2,x
CN1CCc2c(sc(NC(=O)c3ccc([N+](=O)[O-])o3)c2C(N)=O)C1,2.0,91.1*,0.6,-6.7,96.7*
Cc1ccc(NC(=O)c2cc(C)on2)cc1,x,-72.4,x,-2.4,x
COc1cccc(C(=O)Nc2cc(C)on2)c1OC,1.0,-42.2,-1.8,6.2,x
O=C(CSc1ncnc2ccccc12)Nc1cccc(S(=O)(=O)N2CCCC2)c1,0.5,85.1*,-1.0,2.3,-11.0
O=C1N(c2ccccc2)C[C@@H]2C[C@@H](c3cc4ccccc4o3)N3CCC[C@@]123,-1.0,58.7*,x,8.0,73.6*
Cc1ccc(C)c(NC(=O)Cn2cc(C(=O)C3CC3)c3ccccc32)c1,-0.1,-25.3,-0.5,34.0,x
Cc1ccc(-c2cc3c(N=O)c4ccccc4c-3n[nH]2)cc1,0.4,78.8*,x,-3.9,80.7*
Cc1c(Cl)cccc1-n1c(SCC(=O)NCc2cccs2)nnc1-c1ccncc1,x,-13.0,13.7,17.1,x
CCCN1C=CC(=C2C(=O)c3ccccc3C2=O)C=C1,x,92.7*,-1.0,12.4,96.3*
SMILES,TcdB inh,PrP UTR inh,Mtb BioA inh,Yp Topo-I inh,PrP UTR cherry
CS(=O)(=O)N(CC(=O)NCCSc1ccccn1)c1ccc(F)cc1,-0.2,51.8*,x,-2.3,4.0
Cc1nc2ncccn2c1-c1csc(Nc2ccc(O)cc2)n1,5.8,-4.5,x,-12.6,x
O=C(C[C@@H]1C[C@H]2c3cc(NC(=O)C4CCOCC4)ccc3O[C@H]2[C@@H](CO)O1)NCc1ccccc1,-0.6,x,-0.5,x,x
Cc1cccc(C(=O)O/N=C(\N)c2ccccn2)c1,0.7,56.0*,0.7,8.0,75.0*
Cc1ccccc1C1C(C#N)=C2N=C(N)c3ccccc3N2C2=C1C(=O)CCC2 (stereo unspecified),0.3,-11.1,0.3,-2.4,x
COc1ccc2c(c1)C(C)=CC(C)(C)N2S(=O)(=O)c1ccc(NC(C)=O)cc1,0.3,72.9*,-0.6,30.0,40.5
NC1=NC[C@@H](CC2CCCCC2)N1CCc1cc(C(F)(F)F)cc(C(F)(F)F)c1,x,-13.2,8.5,-6.7,x
O=C(Nc1ccc([N+](=O)[O-])cc1)C(=O)Nc1cccc(C(=O)O)c1,-0.5,88.0*,-2.0,5.1,92.3*
COc1cc(C2c3cc4c(cc3CC3COC(=O)C32)OCO4)cc(OC)c1OC (stereo unspecified),0.4,55.2,2.2,7.4,x
Cc1c(Cl)cccc1Nc1n[nH]c(=S)s1,0.4,71.1*,x,0.1,-17.2
CCC(=O)N[C@@H]1C=C[C@H](CC(=O)NCc2ccccc2OC)O[C@H]1CO,-0.4,x,-4.0,x,x
CC(C)Nc1nnc(SCC(=O)c2c(N)n(Cc3ccccc3)c(=O)n(C)c2=O)s1,x,59.9*,x,15.4,-6.8
Cc1nc(-c2ccc(NC(=O)c3ccco3)cc2)cs1,1.1,78.5*,1.4,0.0,77.1*
CCOC(=O)c1ccc(NC(=O)COc2ccccc2CNCCO)cc1,0.4,74.0*,x,3.0,1.8
CCC(=O)Nc1cc2nn(-c3ccc(C)cc3)nc2cc1C,1.4,67.6*,-2.1,-6.4,62.4*
C[C@@H]1CN([C@@H](C)CO)C(=O)Cc2cc(NC(=O)CCN3CCOCC3)ccc2O[C@H]1CN(C)Cc1ccc(C(=O)O)cc1,x,x,-0.9,x,x
CCOC(=O)C(C)Oc1cccc2c(=O)n(CC(=O)Nc3ccc(OC)cc3)ccc12 (stereo unspecified),0.0,x,1.4,20.1,x
Cc1cc(C(=O)Nc2cccc3c2O[C@H](CN(C)C(=O)Nc2ccc(C(F)(F)F)cc2)[C@@H](C)CN([C@@H](C)CO)C3=O)n(C)n1,0.9,x,-0.7,x,x
Cc1nc2ccccc2c2oc(C(=O)NC3CC3)cc12,1.6,15.3,1.0,-1.1,x
Cc1ccc(C(=O)O/N=C(\N)c2ccccn2)cc1,1.5,87.0*,0.4,7.6,94.0*
Cc1ccc(C(=O)Nc2c(-c3cccs3)c(=O)c3ccccc3n2C)cc1,x,-11.6,-1.9,-6.5,x
COc1cc(-c2nc(=S)[nH][nH]2)cc(OC)c1OC,30.2*,-6.5,x,-3.2,x
Cc1ccc(-c2noc(CCC(=O)Nc3ccc4c(c3)OCO4)n2)cc1,x,59.8*,3.1,-4.0,-15.0
CCOC(=O)N1CCN(C(=O)C(CC)n2nc(C)c3sc4ccccc4c3c2=O)CC1 (stereo unspecified),x,81.3*,-1.6,8.4,-9.2
COc1ccc(S(=O)(=O)Nc2ccc3c(c2)CC(=O)N([C@@H](C)CO)C[C@@H](C)[C@H](CN(C)C(=O)NC2CCCCC2)O3)cc1,1.2,x,1.1,x,x
Cn1c(O)c(C=NC2CCCCC2)c(=O)[nH]c1=S,-4.0,53.1*,x,2.2,-21.1
COc1ccccc1-c1nnc2sc(-c3cc4ccccc4o3)nn12,x,53.6*,-0.4,21.9,64.0*
C[C@@H]1CN([C@@H](C)CO)C(=O)c2cc(NC(=O)C3CCCCC3)ccc2O[C@@H](C)CCCCO[C@H]1CN(C)C(=O)Cc1ccccc1,0.0,x,0.3,x,x
N#CC1=C2N=C(N)c3ccccc3N2C2=C(C(=O)CCC2)C1c1cccc(Cl)c1 (stereo unspecified),-0.5,70.1*,-0.3,-2.3,3.2
Cc1nn(CCc2nn[nH]n2)c2nc(-c3ccc(C4CCCCC4)cc3)cc(C(F)(F)F)c12,-0.4,63.2*,x,-2.5,-34.7
